Assay results: PubChem BioAssay (NCI)
The panel holds about 79,000 compounds, 15% with a hit somewhere; the sample as a whole holds those more often. Values without a mark were called inactive. Active and inactive are the calls of the source. Cut-off read from the data, not from the text of the source: active = growth inhibition above about 70%; inactive = the rest.

Experiments:
[1] = NCI Yeast Anticancer Drug Screen. Data for the rad52 strain (AID 147);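 note: 0% = growth of vehicle-treated control cultures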; conditions: S. cerevisiae rad52 mutant growth inhibition, hits give high values
In short: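 Read-out: growth inhibition versus vehicle-treated controls. Cells were a DNA repair-deficient yeast strain treated with compounds.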

[2] = NCI Yeast Anticancer Drug Screen. Data for the wt1 strain (AID 149);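 note: 0% = growth of vehicle-treated wt1 cultures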; conditions: S. cerevisiae wt1 strain (SPY 50644) growth inhibition, hits give high values
In short: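 Using yeast strain wt1, compound-induced growth inhibition was determined against vehicle-treated cultures.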

[3] = NCI Yeast Anticancer Drug Screen. Data for the rad50EPP+ strain (AID 151);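 note: 0% = growth of vehicle-treated control cultures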; conditions: S. cerevisiae rad50 mutant strain, hits give high values
In short: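 Growth inhibition read against vehicle controls in rad50EPP+ yeast, a strain altered in DNA damage repair, after compound exposure.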

[4] = NCI Yeast Anticancer Drug Screen. Data for the mgt1 strain (AID 153); conditions: S. cerevisiae mgt1 mutant growth inhibition, hits give high values
In short: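 mgt1 yeast grown with test compound; read-out is growth inhibition versus vehicle-treated cultures.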

[5] = NCI Yeast Anticancer Drug Screen. Data for the rad50 strain (AID 155);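 note: 0% = growth of vehicle-only cultures of the same strain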; conditions: S. cerevisiae rad50 strain growth inhibition, hits give high values
In short: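 Relative growth inhibition (compound vs vehicle) was measured in yeast with a defined repair-gene alteration.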

[6] = NCI Yeast Anticancer Drug Screen. Data for the mec2-1 strain (AID 157); conditions: S. cerevisiae mec2-1 strain, hits give high values
In short: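 Yeast mec2-1 mutant treated with compound. Readout: growth inhibition vs vehicle controls.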

[7] = NCI Yeast Anticancer Drug Screen. Data for the rad14 strain (AID 159);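 note: 0% = growth of vehicle-treated control cultures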; conditions: S. cerevisiae rad14 strain growth inhibition, hits give high values
In short: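 Screen for anticancer potential: a yeast strain altered in DNA damage repair is grown with compound, and reduced growth is quantified against vehicle controls.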

[8] = NCI Yeast Anticancer Drug Screen. Data for the sgs1 mgt1 strain (AID 161);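 note: 0% = growth of cultures given vehicle only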; conditions: S. cerevisiae sgs1 mgt1 strain, hits give high values
In short: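 Read-out: growth inhibition vs vehicle controls. Cells: mutant yeast strain deficient in DNA damage repair.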

[9] = NCI Yeast Anticancer Drug Screen. Data for the CLN2oe strain (AID 163);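 note: 0% = growth of vehicle-only control cultures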; conditions: S. cerevisiae CLN2oe strain, hits give high values
In short: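 Read-out: yeast growth inhibition, expressed relative to vehicle-only controls. The strain bears an engineered cell-cycle alteration.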

[10] = NCI Yeast Anticancer Drug Screen. Data for the cln2 rad14 strain (AID 165);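 note: 0% = growth equal to vehicle treated cultures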; conditions: S. cerevisiae cln2 rad14 strain, hits give high values
In short: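 cln2 rad14 yeast strain; compound exposure; growth inhibition read vs vehicle controls.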

[11] = NCI Yeast Anticancer Drug Screen. Data for the bub3 strain (AID 167); conditions: S. cerevisiae bub3 mutant strain, hits give high values
In short: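 Screening used yeast with an engineered genetic alteration affecting cell cycle control. Compound-exposed cultures were compared with vehicle cultures, and reduced growth was taken as inhibition.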

[12] = NCI Yeast Anticancer Drug Screen. Data for the wt2 strain (AID 169);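 note: 0% = growth of vehicle-treated yeast cultures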; conditions: S. cerevisiae wt2 strain growth inhibition, hits give high values
In short: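 Read-out: growth inhibition versus vehicle-treated control cultures after compound exposure of the yeast strain.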

[13] = NCI Yeast Anticancer Drug Screen. Data for the mlh1 strain (AID 171);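 note: 0% = growth of vehicle-treated control cultures of the same strain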; conditions: S. cerevisiae mlh1 strain growth inhibition, hits give high values
In short: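 Read-out: growth inhibition versus vehicle controls. Strain: engineered yeast with a defined DNA repair or cell cycle defect, compound-treated.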

[14] = NCI Yeast Anticancer Drug Screen. Data for the sgs1 strain (AID 173);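 note: 0% = growth of vehicle-only control cultures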; conditions: S. cerevisiae sgs1 mutant, hits give high values
In short: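 Read-out: yeast growth inhibition relative to vehicle controls, following compound exposure of a strain with a defined DNA repair/cell cycle alteration.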

[15] = NCI Yeast Anticancer Drug Screen. Data for the rad18 strain (AID 177); conditions: S. cerevisiae rad18 mutant growth inhibition, hits give high values
In short: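 Readout: growth inhibition vs vehicle controls. Cells: genetically altered yeast strain, DNA repair defect.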

[16] = NCI Yeast Anticancer Drug Screen. Data for the mlh1 rad18 strain (AID 175); conditions: S. cerevisiae mlh1 rad18 strain growth inhibition, hits give high values
In short: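 Yeast w/ defined DNA-repair lesions; compound exposure; growth vs vehicle controls → % inhibition.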

[17] = at 5.0 µM (retest, dose inferred, filed as 0.5)
[18] = at 50.0 µM (retest, dose inferred, filed as 5.0)

SMILES: CCCCN(CCCC)c1ccc(N=Nc2ccc(S(=O)(=O)O)cc2)cc1
- growth inhibition ([1]; at 1.2 µM): 21%
- growth inhibition ([1]; at 3.7 µM): 48%
- growth inhibition ([1]; at 11.0 µM): 40%
- growth inhibition ([1]; at 33.0 µM): 89% (active)
- growth inhibition ([1]; at 100.0 µM): 90% (active)
- growth inhibition ([2]; at 1.2 µM): -9%
- growth inhibition ([2]; at 3.7 µM): 2%
- growth inhibition ([2]; at 11.0 µM): 33%
- growth inhibition ([2]; at 33.0 µM): 97% (active)
- growth inhibition ([2]; at 100.0 µM): 97% (active)
- growth inhibition ([3]; at 1.2 µM): 10%
- growth inhibition ([3]; at 3.7 µM): 8%
- growth inhibition ([3]; at 11.0 µM): 48%
- growth inhibition ([3]; at 33.0 µM): 84% (active)
- growth inhibition ([3]; at 100.0 µM): 87% (active)
- growth inhibition ([4]; at 1.2 µM): 19%
- growth inhibition ([4]; at 3.7 µM): 39%
- growth inhibition ([4]; at 11.0 µM): 92% (active)
- growth inhibition ([4]; at 33.0 µM): 97% (active)
- growth inhibition ([4]; at 100.0 µM): 97% (active)
- growth inhibition ([5]; at 1.2 µM): 16%
- growth inhibition ([5]; at 3.7 µM): 14%
- growth inhibition [5, 17]: 63%
- growth inhibition ([5]; at 11.0 µM): 38%
- growth inhibition ([5]; at 33.0 µM): 92% (active)
- growth inhibition [5, 18]: 99% (active)
- growth inhibition ([5]; at 50.0 µM): 87.7% (active)
- growth inhibition ([5]; at 100.0 µM): 93% (active)
- growth inhibition ([6]; at 1.2 µM): 32%
- growth inhibition ([6]; at 3.7 µM): 43%
- growth inhibition [6, 17]: 52%
- growth inhibition ([6]; at 11.0 µM): 77% (active)
- growth inhibition ([6]; at 33.0 µM): 97% (active)
- growth inhibition [6, 18]: 98% (active)
- growth inhibition ([6]; at 50.0 µM): 90.7% (active)
- growth inhibition ([6]; at 100.0 µM): 97% (active)
- growth inhibition ([7]; at 1.2 µM): -5%
- growth inhibition ([7]; at 3.7 µM): 8%
- growth inhibition ([7]; at 11.0 µM): 38%
- growth inhibition ([7]; at 33.0 µM): 97% (active)
- growth inhibition ([7]; at 100.0 µM): 97% (active)
- growth inhibition [8, 17]: -48%
- growth inhibition [8, 18]: 98% (active)
- growth inhibition ([8]; at 50.0 µM): 91.7% (active)
- growth inhibition ([9]; at 1.2 µM): 12%
- growth inhibition ([9]; at 3.7 µM): -15%
- growth inhibition ([9]; at 11.0 µM): -8%
- growth inhibition ([9]; at 33.0 µM): 97% (active)
- growth inhibition ([9]; at 100.0 µM): 96% (active)
- growth inhibition [10, 17]: 20%
- growth inhibition [10, 18]: 98% (active)
- growth inhibition ([10]; at 50.0 µM): 88.7% (active)
- growth inhibition ([11]; at 1.2 µM): 34%
- growth inhibition ([11]; at 3.7 µM): 55%
- growth inhibition [11, 17]: -2%
- growth inhibition ([11]; at 11.0 µM): 71% (active)
- growth inhibition ([11]; at 33.0 µM): 94% (active)
- growth inhibition [11, 18]: 96% (active)
- growth inhibition ([11]; at 50.0 µM): 89.8% (active)
- growth inhibition ([11]; at 100.0 µM): 95% (active)
- growth inhibition ([12]; at 1.2 µM): -7%
- growth inhibition ([12]; at 3.7 µM): 39%
- growth inhibition ([12]; at 11.0 µM): 89% (active)
- growth inhibition ([12]; at 33.0 µM): 97% (active)
- growth inhibition ([12]; at 100.0 µM): 97% (active)
- growth inhibition ([13]; at 1.2 µM): 1%
- growth inhibition ([13]; at 3.7 µM): 18%
- growth inhibition ([13]; at 11.0 µM): 82% (active)
- growth inhibition ([13]; at 33.0 µM): 94% (active)
- growth inhibition ([13]; at 100.0 µM): 94% (active)
- growth inhibition ([14]; at 1.2 µM): 30%
- growth inhibition ([14]; at 3.7 µM): 53%
- growth inhibition ([14]; at 11.0 µM): 90% (active)
- growth inhibition ([14]; at 33.0 µM): 94% (active)
- growth inhibition ([14]; at 100.0 µM): 94% (active)
- growth inhibition ([15]; at 1.2 µM): -18%
- growth inhibition ([15]; at 3.7 µM): 0%
- growth inhibition ([15]; at 11.0 µM): 8%
- growth inhibition ([15]; at 33.0 µM): 90% (active)
- growth inhibition ([15]; at 100.0 µM): 92% (active)

SMILES: CCCCCCCN1C(=O)c2ccccc2C1=O
- growth inhibition ([1]; at 1.2 µM): -1%
- growth inhibition ([1]; at 3.7 µM): -1%
- growth inhibition ([1]; at 11.0 µM): -3%
- growth inhibition ([1]; at 33.0 µM): 11%
- growth inhibition ([1]; at 100.0 µM): 28%
- growth inhibition ([2]; at 1.2 µM): 0%
- growth inhibition ([2]; at 3.7 µM): -1%
- growth inhibition ([2]; at 11.0 µM): -1%
- growth inhibition ([2]; at 33.0 µM): -1%
- growth inhibition ([2]; at 100.0 µM): 0%
- growth inhibition ([3]; at 1.2 µM): 0%
- growth inhibition ([3]; at 3.7 µM): -1%
- growth inhibition ([3]; at 11.0 µM): 8%
- growth inhibition ([3]; at 33.0 µM): 25%
- growth inhibition ([3]; at 100.0 µM): 35%
- growth inhibition ([4]; at 1.2 µM): -7%
- growth inhibition ([4]; at 3.7 µM): -6%
- growth inhibition ([4]; at 11.0 µM): -5%
- growth inhibition ([4]; at 33.0 µM): 9%
- growth inhibition ([4]; at 100.0 µM): 31%
- growth inhibition ([5]; at 1.2 µM): -2%
- growth inhibition ([5]; at 3.7 µM): 5%
- growth inhibition [5, 17]: -17%
- growth inhibition ([5]; at 11.0 µM): 7%
- growth inhibition ([5]; at 33.0 µM): 26%
- growth inhibition [5, 18]: 3%
- growth inhibition ([5]; at 50.0 µM): 83.9% (active)
- growth inhibition ([5]; at 100.0 µM): 22%
- growth inhibition ([6]; at 1.2 µM): -5%
- growth inhibition ([6]; at 3.7 µM): -8%
- growth inhibition [6, 17]: -10%
- growth inhibition ([6]; at 11.0 µM): -27%
- growth inhibition ([6]; at 33.0 µM): -6%
- growth inhibition [6, 18]: 11%
- growth inhibition ([6]; at 50.0 µM): 53.2%
- growth inhibition ([6]; at 100.0 µM): -11%
- growth inhibition ([7]; at 1.2 µM): -1%
- growth inhibition ([7]; at 3.7 µM): -10%
- growth inhibition ([7]; at 11.0 µM): 4%
- growth inhibition ([7]; at 33.0 µM): 13%
- growth inhibition ([7]; at 100.0 µM): 2%
- growth inhibition [8, 17]: -14%
- growth inhibition [8, 18]: 19%
- growth inhibition ([8]; at 50.0 µM): 67.8%
- growth inhibition ([9]; at 1.2 µM): -1%
- growth inhibition ([9]; at 3.7 µM): -2%
- growth inhibition ([9]; at 11.0 µM): -4%
- growth inhibition ([9]; at 33.0 µM): -6%
- growth inhibition ([9]; at 100.0 µM): -11%
- growth inhibition [10, 17]: -7%
- growth inhibition [10, 18]: -8%
- growth inhibition ([10]; at 50.0 µM): 30.6%
- growth inhibition ([11]; at 1.2 µM): 3%
- growth inhibition ([11]; at 3.7 µM): -4%
- growth inhibition [11, 17]: -17%
- growth inhibition ([11]; at 11.0 µM): 28%
- growth inhibition ([11]; at 33.0 µM): 36%
- growth inhibition [11, 18]: 34%
- growth inhibition ([11]; at 50.0 µM): 73.8% (active)
- growth inhibition ([11]; at 100.0 µM): 37%
- growth inhibition ([12]; at 1.2 µM): -2%
- growth inhibition ([12]; at 3.7 µM): -1%
- growth inhibition ([12]; at 11.0 µM): 0%
- growth inhibition ([12]; at 33.0 µM): 11%
- growth inhibition ([12]; at 100.0 µM): 45%
- growth inhibition ([13]; at 1.2 µM): -12%
- growth inhibition ([13]; at 3.7 µM): -6%
- growth inhibition ([13]; at 11.0 µM): -19%
- growth inhibition ([13]; at 33.0 µM): -19%
- growth inhibition ([13]; at 100.0 µM): 1%
- growth inhibition [16, 17]: -31%
- growth inhibition [16, 18]: 56%
- growth inhibition ([16]; at 50.0 µM): 86.6% (active)
- growth inhibition ([15]; at 1.2 µM): -1%
- growth inhibition ([15]; at 3.7 µM): -5%
- growth inhibition ([15]; at 11.0 µM): -1%
- growth inhibition ([15]; at 33.0 µM): 13%
- growth inhibition ([15]; at 100.0 µM): 28%
